Assay outcomes: PubChem, The Scripps Research Institute Molecular Screening Center
hcDAF12 agonist = H. contortus DAF-12 nuclear receptor activators, primary screen, cell-based, luminescence, HEK293, lit1-tk-luc reporter; 370,000 tested, 1.4% active; HEK293 hcDAF-12 lit1-tk-luc reporter; 0% DMSO, 100% Δ7-dafachronic acid; AID 652067, 2013; activation, % at 6.8 µM;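 active = activation above the mean of all tested compounds plus 3 SD, cut at about 5.5% in these data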;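 note: 100% = response to 3 µM Δ7-dafachronic acid high control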
hgDAF-12 ag = H. glycines DAF-12 receptor agonists, primary screen, cell-based, luminescence, HEK293, GAL4 fusion, UAS-luciferase; Nuclear hormone receptor DAF-12 (Heterodera glycines), GAL4 fusion; HEK293 GAL4-hgDAF12 UAS-luciferase reporter, agonist luminescence; normalized to butyrate control; activation, % at 6.8 µM; 370,000 tested, 1.8% active;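 active = activation above a cutoff set at the mean of all screened compounds plus 3 SD, cut at about 10% in these data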;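 note: 0% = DMSO wells and 100% = sodium butyrate wells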
ssDAF-12 act = S. stercoralis DAF-12 nuclear receptor activators, primary screen, cell-based, luminescence, HEK293, GRIP1 co-expression, lit1-tk-luc | activation, % at 6.8 µM | AID 652126, 2013 | Nuclear hormone receptor DAF-12 (Strongyloides stercoralis) | HEK293 ssDAF-12/GRIP1 lit1-tk-luc reporter; % of 3 µM dafachronic acid response | 370,000 tested, 1% active;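 active = activation above the mean over all tested compounds plus 3 SD, cut at about 0.9% in these data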;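 note: 0% = DMSO-only wells and 100% = 3 µM delta7-dafachronic acid wells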
DAX1 inh-1 = DAX1 (NR0B1) inhibitors on StAR promoter, primary screen, cell-based, luminescence, SF-1 (NR5A1), full-length DAX-1. HEK293T StAR-luciferase reporter, SF-1/DAX-1 repression relief. inhibition, % at 6.8 µM. AID 652010, 2013. 370,000 tested, 1.1% active;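 active = inhibition above the mean over all tested compounds plus 3 SD, cut at about 3.6% in these data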;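 note: 0% = DAX-1 cells with DMSO and 100% = cells lacking DAX-1 with DMSO; higher inhibition means more luminescence from relief of DAX-1 repression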
DAX1 inh-2 = DAX1 (NR0B1) inhibitors, primary screen, cell-based, HEK293, Gal4-DAX1, luciferase luminescence | HEK293 Gal4-DAX1 luciferase reporter | inhibition, % at 6.75 µM | 340,000 tested, 0.99% active | AID 504766, 2011;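 active = inhibition above the mean over all tested compounds plus 3 SD, cut at about 4.2% in these data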;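 note: 0% = DAX1-transfected cells with DMSO and 100% = empty-vector control cells with DMSO; inhibition shows as a rise in luminescence from relieved DAX1 repression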
Target sequence (P51843 207-470 limits assumed): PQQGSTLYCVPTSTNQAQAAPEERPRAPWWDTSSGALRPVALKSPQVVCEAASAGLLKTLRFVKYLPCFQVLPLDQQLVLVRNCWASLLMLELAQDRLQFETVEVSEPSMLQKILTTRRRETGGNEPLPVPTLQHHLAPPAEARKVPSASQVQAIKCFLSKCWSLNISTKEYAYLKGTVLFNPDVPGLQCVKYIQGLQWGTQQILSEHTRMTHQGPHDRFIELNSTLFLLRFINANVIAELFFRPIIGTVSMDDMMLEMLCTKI
* hit, by the source's call; x = no result shown. Only some compounds are listed: those with a hit (about 4.1% of all), similar ones and a draw of the others.

SMILES	hcDAF12 agonist	hgDAF-12 ag	ssDAF-12 act	DAX1 inh-1	DAX1 inh-2
Cc1ccccc1NC(=O)N1CCCC(c2nc(-c3ccc(F)cc3)no2)C1 (stereo unspecified)	-1.0	3.4	-1.6	0.6	-0.2
O=C(CCS(=O)(=O)Cc1ccccc1)Nc1ncc([N+](=O)[O-])s1	1.1	0.3	0.5	4.0*	0.5
COc1ccc(OCCOc2ccccc2[N+](=O)[O-])cc1	0.6	8.5	1.2*	1.6	0.6
CN(C)CCNC(=O)/C=N/O	0.2	0.9	-1.0	1.2	-1.0
Cc1oc(-c2ccc(Cl)cc2)cc1C(=O)O	1.3	3.4	-0.3	0.5	5.5*
CC1Oc2ccccc2N(CC(=O)Nc2ccc3c(c2)OCO3)C1=O (stereo unspecified)	-0.1	-0.9	-1.3	-0.8	-0.7
O=C(Nc1ccccc1)N1CCC(=S)Nc2ccccc21	1.2	-1.9	-1.6	0.1	-1.3
COc1ccccc1NC(=O)Cn1nnc(-c2ccccc2NC(=O)c2cc3ccccc3oc2=O)n1	14.5*	6.5	0.9	3.1	1.7
CCOc1ccc(N(C)C(=O)CCc2nnc3ccc(N4CCOCC4)nn23)cc1	-2.0	-0.4	-0.9	-0.4	0.6
COc1cc(/C=C/C(=O)OCC(=O)NC(=O)NC(C)(C)C)ccc1O	0.0	-0.3	-1.3	-0.5	4.5*
COc1ccccc1N1CCN(/N=C/c2cccc(O)c2)CC1	3.6	12.0*	-0.2	1.0	0.1
OCCC1CN(Cc2cc(F)ccc2-n2cccn2)CCN1C1CCCC1 (stereo unspecified)	-2.1	-0.3	1.7*	0.1	1.2
COc1ccc(-n2c(C)cc(/C=C(\C#N)C(=O)NCc3ccco3)c2C)cc1	-0.8	-0.6	-0.2	-0.4	-0.7
CSCCC(N=C(NS(=O)(=O)c1ccc(Br)cc1)c1ccccc1)C(=O)O (stereo unspecified)	-0.9	3.6	-1.5	0.9	-0.9
O=C(COC(=O)CNC(=O)c1ccc(Br)o1)Nc1ccc2c(c1)OCCO2	0.2	-2.8	-1.4	-0.2	-0.4
COc1cccc(CNC(=O)N2CCN(c3ccccc3)CC2)c1	-1.2	-0.4	-1.0	0.0	0.4
CC(C)c1ccc(-c2nnc(N)s2)cc1	6.0*	11.3*	0.4	1.9	3.7
CCC(C(=O)O)n1c2ccccc2c2cn[nH]c(=O)c21 (stereo unspecified)	5.3	0.7	1.0*	0.1	-0.9
COC(=O)C1CN(CCO)CCS(=O)(=O)N1Cc1cccc(Cl)c1 (stereo unspecified)	0.2	-2.5	-1.4	0.8	x
COCCCNC(=S)NNC(=O)C1CC1c1ccc(C(C)(C)C)cc1 (stereo unspecified)	-0.2	3.0	-2.0	0.1	5.2*
Cc1cccc2c1-c1sc(C(=O)N3CCc4ccccc4C3)cc1CO2	-1.1	1.4	-1.2	0.2	0.8
COc1ccc2[nH]c3c(c2c1)CCN1C(=O)C(CC(=O)NCC24CC5CC(CC(C5)C2)C4)C[C@H](C(=O)N(C(C)C)C(C)C)[C@@]31C (stereo partly specified)	-1.0	-3.0	-1.0	-0.9	-0.6
O=C(N/N=C/c1cccs1)c1cc(-c2ccc3ccccc3c2)n[nH]1	2.2	11.1*	-0.2	1.3	1.8
CCC(=O)Nc1ccc(NC(=O)CSc2nnnn2Cc2ccccc2)cc1C	-1.3	0.2	-1.1	-0.2	-0.6
COc1ccc2[nH]c(=O)c(CNc3ccccc3)cc2c1	4.2	10.3	0.4	1.6	4.5*
SMILES	hcDAF12 agonist	hgDAF-12 ag	ssDAF-12 act	DAX1 inh-1	DAX1 inh-2
O=C(CN(Cc1ccccc1Cl)C(=O)CNS(=O)(=O)c1ccc(F)cc1)NCC1CCCO1 (stereo unspecified)	-1.1	-0.9	-0.5	-0.2	0.1
COc1ccc(-c2cccc(N3CCN(c4ccccn4)CC3)n2)cc1OC	-0.4	-3.7	-1.3	0.0	x
COC(=O)C1=C(C)N(Cc2ccc(C(F)(F)F)cc2)C(=NCc2ccc(C(F)(F)F)cc2)NC1c1ccc(F)cc1 (stereo unspecified)	2.6	1.1	0.1	-1.1	x
Cc1ccc(NS(=O)(=O)c2ccc(Cl)c(C(=O)Nc3cccc(C(=O)O)c3)c2)cc1	-0.6	1.6	-0.5	0.1	5.4*
Cc1ccc(S(=O)(=O)C2(C(=O)Nc3ccc(C(C)C)cc3)CC2)cc1	-1.3	7.7	1.0*	-0.3	-1.9
CSc1nc2ccccc2n1Cc1c(Cl)cccc1Cl	-3.4	-4.2	-1.5	-0.5	0.3
Clc1cccc(/C(Cc2nc3ccccc3[nH]2)=N\Nc2ccccc2)c1	0.8	3.3	1.0*	0.8	-0.3
COC(=O)c1ccc(N/C=C/C(=O)c2ccccc2)cc1	0.4	7.8	-0.3	1.2	4.5*
Cc1ccc2[nH]c(=O)c(C3C(C#N)=C(N)Oc4c3ccc3cccnc43)cc2c1 (stereo unspecified)	2.9	4.6	1.1*	0.9	1.1
CCCC1CCC2(CCCN2CCOC(=S)Nc2ccccc2OC)CC1 (stereo unspecified)	-4.1	-4.1	-2.0	x	x
O=c1c2ccccc2oc2ccc(NCCCn3ccnc3)cc12	4.7	11.2*	1.8*	4.0*	1.2
Cc1ccc(NC(=O)C2CCN(C(=O)NC3CCCCC3)CC2)cc1Cl	-1.1	-3.0	-1.5	-1.4	-0.9
CC1=CC2=NC(=O)/C(=C\c3cccn3CCOc3ccccc3C)C(=N)N2O1	-3.7	-2.2	-1.8	-1.1	1.2
COC(=O)c1scc(C)c1NC(=O)c1ccc(Cl)cc1	x	x	x	x	-0.6
N#CN1CCC(NS(=O)(=O)c2cccc(C(F)(F)F)c2)CC1	-0.8	0.4	-1.4	x	x
C=CCn1c(NCc2ccccc2O)nc2ccccc21	-0.7	0.7	-0.8	0.0	0.3
Cc1cccc(/C=N/NC(=O)C2CCCNC2=O)c1 (stereo unspecified)	-0.3	3.2	-1.2	0.3	-0.8
O=c1cc(-c2ccc3c(c2)OCCO3)oc2ccc(Cl)cc12	0.5	12.2*	0.6	1.7	1.7
CC1CCCC(C)N1C(=O)COC(=O)c1ccc2ccccc2n1 (stereo unspecified)	0.6	0.4	-0.9	-0.6	0.2
CCC1C(c2ccccc2)=CCC(C(=O)O)C1C (stereo unspecified)	0.1	-3.8	-1.0	-1.0	-0.4
OCCCNCc1ccc(N(c2ccccc2)c2ccccc2)cc1	-0.4	-1.9	-1.2	-0.3	5.9*
COc1cccc(NC(=O)C2CCCN2C(=O)NCc2ccccc2)c1 (stereo unspecified)	-2.0	2.1	-1.0	-0.4	x
COc1ccc(-c2nc(-c3cccc(C)c3)no2)cc1OC	x	x	x	x	0.4
